We go through three compounds from PubChem BioAssay (EPA / NIEHS).

Active and inactive are the calls of the source. Rule for the calls: active = hit-call score of the fitted dose curve at least 0.9, where 1 is the maximum; inactive = score below 0.9.

What is called AC50 is the midpoint of the concentration-response curve, whichever way the signal moves.

What all share (conditions): mRNA level, 48 h; actives raise or lower the signal
Read-out in experiment [1]: Bcl-2 (BID) gene, BID (gene 637)
In words: LTEA_HepaRG_BID: Life Technologies and Expression Analysis (LTEA) Assay for Bcl-2 (BID) gene using HepaRG (AID 2283476). The procedure, abridged:
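Gene expression by qRT-PCR in HepaRG cells after 48 h exposure, duplicate wells, eight half-log concentrations topping at 100 uM in 0.5% DMSO. Normalized to ACTB, GAPDH, POLR2A; bidirectional fitting relative to DMSO.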

Read-out in experiment [2]: Caspase-3 (Homo sapiens) (UniProt P42574)
In words: LTEA_HepaRG_CASP3: Life Technologies and Expression Analysis (LTEA) Assay for cysteine-aspartic acid protease (CASP3) using HepaRG (AID 2283477). The gist of the method: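 In HepaRG liver cells dosed for 48 h at up to 100 uM (eight-point, duplicate), CASP3 expression changes are scored by qRT-PCR. Activity is fitted in both directions with 0.5% DMSO as baseline.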

Read-out in experiment [3]: Cytochrome P450 (CYP24A1), CYP24A1 (gene 1591)
In words: LTEA_HepaRG_CYP24A1: Life Technologies and Expression Analysis (LTEA) Assay for Cytochrome P450 (CYP24A1) using HepaRG (AID 2283478). The procedure, abridged:
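Human liver HepaRG cultures receive each chemical for 48 h across an eight-point half-log series topping at 100 uM in 0.5% DMSO. Induction or suppression of CYP24A1 mRNA is scored relative to vehicle after housekeeping-gene normalization.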

Read-out in experiment [4]: Cytochrome P450 (CYP1A2), CYP1A2 (gene 1544)
In words: LTEA_HepaRG_CYP1A2: Life Technologies and Expression Analysis (LTEA) Assay for Cytochrome P450 (CYP1A2) using HepaRG (AID 2283479). The procedure, abridged:
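Assesses CYP1A2 mRNA in human HepaRG liver cells after 48 h chemical exposure at up to 100 uM. Values come from qRT-PCR with bidirectional curve fitting relative to DMSO.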

Read-out in experiment [5]: cysteine-aspartic acid protease (CASP8), CASP8 (gene 841)
Kind of experiment: LTEA_HepaRG_CASP8: Life Technologies and Expression Analysis (LTEA) Assay for cysteine-aspartic acid protease (CASP8) using HepaRG (AID 2283480). The gist of the method: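 Differentiated HepaRG cells in serum-free induction medium, 48 h exposure, eight-point half-log series from 100 uM in 0.5% DMSO, duplicates. CASP8 mRNA by qRT-PCR, normalized to ACTB, GAPDH, POLR2A; bidirectional fit versus DMSO.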

Read-out in experiment [6]: Cytochrome P450 (CYP2B6), CYP2B6 (gene 1555)
Kind of experiment: LTEA_HepaRG_CYP2B6: Life Technologies and Expression Analysis (LTEA) Assay for Cytochrome P450 (CYP2B6) using HepaRG (AID 2283481). The procedure, abridged:
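Using 48 h treatment of HepaRG cells in serum-free induction medium, concentrations spanned half-log steps from 100 uM in 0.5% DMSO vehicle. CYP2B6 mRNA induction or loss is scored by qRT-PCR against DMSO.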

Read-out in experiment [7]: Cytochrome P450 2C19 (Homo sapiens) (UniProt P33261)
Kind of experiment: LTEA_HepaRG_CYP2C19: Life Technologies and Expression Analysis (LTEA) Assay for CYP2C19 using HepaRG (AID 2283482). The gist of the method: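 Human HepaRG liver cells received test chemicals for 48 h (highest 100 uM, half-log dilutions in 0.5% DMSO). CYP2C19 mRNA induction or loss is read by multiplexed qRT-PCR and fitted in both directions versus vehicle.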

Read-out in experiment [8]: CYP2C8 (gene 1558)
Kind of experiment: LTEA_HepaRG_CYP2C8: Life Technologies and Expression Analysis (LTEA) Assay for CYP2C8 using HepaRG (AID 2283483). The procedure, abridged: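 Differentiated HepaRG cells in serum-free induction medium exposed 48 h in duplicate to 8 half-log concentrations from 100 uM in 0.5% DMSO. CYP2C8 mRNA by qRT-PCR normalized to ACTB, GAPDH, POLR2A; bidirectional fit versus DMSO.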

Read-out in experiment [9]: CYP2E1 (gene 1571)
Kind of experiment: LTEA_HepaRG_CYP2E1: Life Technologies and Expression Analysis (LTEA) Assay for CYP2E1 using HepaRG (AID 2283485). The gist of the method:
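HepaRG cells, plated 48 h, then exposed 48 h in serum-free induction medium to eight half-log concentrations from 100 uM in 0.5% DMSO, duplicate. CYP2E1 mRNA by qRT-PCR, normalized to ACTB/GAPDH/POLR2A; bidirectional fit versus DMSO.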

Read-out in experiment [10]: CYP4A11 (gene 1579)
In words: LTEA_HepaRG_CYP4A11: Life Technologies and Expression Analysis (LTEA) Assay for CYP4A11 using HepaRG (AID 2283486). The gist of the method:
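Readout is CYP4A11 mRNA induction or suppression (qRT-PCR, ACTB/GAPDH/POLR2A normalization) in human HepaRG cells after 48 h chemical treatment, concentrations to 100 uM in 0.5% DMSO, fitted bidirectionally against vehicle.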

Read-out in experiment [11]: Cytochrome P450 3A4 (Homo sapiens) (UniProt P08684)
In words: LTEA_HepaRG_CYP3A4: Life Technologies and Expression Analysis (LTEA) Assay for CYP3A4 using HepaRG (AID 2283487). The procedure, abridged:
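Differentiated HepaRG cells in serum-free induction medium exposed in duplicate for 48 h to 8 half-log concentrations up to 100 uM in 0.5% DMSO. CYP3A4 mRNA measured by qRT-PCR normalized to ACTB, GAPDH and POLR2A; bidirectional fit versus DMSO.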

Read-out in experiment [12]: DNA damage-inducible transcript 3 (DDIT3), DDIT3 (gene 1649)
In words: LTEA_HepaRG_DDIT3: Life Technologies and Expression Analysis (LTEA) Assay for DNA damage-inducible transcript 3 (DDIT3) using HepaRG (AID 2283488). The procedure, abridged: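 HepaRG cells, 48 h after plating, exposed 48 h in serum-free induction medium to 8 half-log concentrations up to 100 uM in 0.5% DMSO, in duplicate. DDIT3 mRNA measured by TaqMan qRT-PCR, normalized to ACTB, GAPDH and POLR2A. Fitted bidirectionally against DMSO.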

Read-out in experiment [13]: Pro-epidermal growth factor (Homo sapiens) (UniProt P01133)
Kind of experiment: LTEA_HepaRG_EGF: Life Technologies and Expression Analysis (LTEA) Assay for Epidermal growth factor (EGF) using HepaRG (AID 2283489). The gist of the method:
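EGF expression changes in human HepaRG cells are scored by bidirectional fitting relative to 0.5% DMSO controls. Chemicals are tested at eight half-log concentrations up to 100 uM for 48 h in serum-free induction medium.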

Read-out in experiment [14]: Early growth response protein 1 (EGR1) transcription factor, EGR1 (gene 1958)
In words: LTEA_HepaRG_EGR1: Life Technologies and Expression Analysis (LTEA) Assay for Early growth response protein 1 (EGR1) transcription factor using HepaRG (AID 2283490). The procedure, abridged: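 Differentiated HepaRG cells in serum-free induction medium exposed 48 hours, duplicate, to 8 half-log concentrations up to 100 uM in 0.5% DMSO. EGR1 mRNA measured by TaqMan qRT-PCR, normalized to ACTB, GAPDH, POLR2A; bidirectional fit versus DMSO.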

Read-out in experiment [15]: Ezrin (EZR), EZR (gene 7430)
In words: LTEA_HepaRG_EZR: Life Technologies and Expression Analysis (LTEA) Assay for Ezrin (EZR) using HepaRG (AID 2283491). The gist of the method:
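Differentiated human HepaRG cells, 48 h after plating, were exposed in serum-free induction medium for 48 hours to eight half-log concentrations up to 100 uM in 0.5% DMSO. EZR mRNA was measured by TaqMan qRT-PCR, normalized to ACTB, GAPDH and POLR2A, and fitted bidirectionally against DMSO.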

Read-out in experiment [16]: Cytochrome P450 3A7 (Homo sapiens) (UniProt P24462)
In words: LTEA_HepaRG_CYP3A7: Life Technologies and Expression Analysis (LTEA) Assay for CYP3A7 using HepaRG (AID 2283492). The gist of the method:
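Cells were thawed, plated, cultured 48 h, then treated for a further 48 h with chemicals (eight-point half-log series from 100 uM, 0.5% DMSO). RNA was isolated and CYP3A7 expression quantified by qRT-PCR normalised to ACTB, GAPDH and POLR2A.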

Read-out in experiment [17]: CYP3A5 (gene 1577)
Kind of experiment: LTEA_HepaRG_CYP3A5: Life Technologies and Expression Analysis (LTEA) Assay for CYP3A5 using HepaRG (AID 2283493). The procedure, abridged: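 HepaRG cells, plated 48 h then in serum-free induction medium, dosed in duplicate for 48 h with eight half-log concentrations up to 100 uM in 0.5% DMSO. Gene mRNA by Fluidigm TaqMan qRT-PCR, normalized to ACTB, GAPDH, POLR2A.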

Read-out in experiment [18]: Cytochrome P450 4A22 (Homo sapiens) (UniProt Q5TCH4)
In words: LTEA_HepaRG_CYP4A22: Life Technologies and Expression Analysis (LTEA) Assay for Cytochrome P450 4A22 (CYP4A22) using HepaRG (AID 2283495). The gist of the method: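 Cryopreserved HepaRG cells, plated and cultured 48 h, then switched to serum-free induction medium and treated 48 h (duplicates, up to 100 uM, half-log steps, 0.5% DMSO). Expression change of CYP4A22 was fitted bidirectionally against vehicle.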

Chain of Cytochrome P450 2C19 (Homo sapiens) (P33261 whole entry, looked up): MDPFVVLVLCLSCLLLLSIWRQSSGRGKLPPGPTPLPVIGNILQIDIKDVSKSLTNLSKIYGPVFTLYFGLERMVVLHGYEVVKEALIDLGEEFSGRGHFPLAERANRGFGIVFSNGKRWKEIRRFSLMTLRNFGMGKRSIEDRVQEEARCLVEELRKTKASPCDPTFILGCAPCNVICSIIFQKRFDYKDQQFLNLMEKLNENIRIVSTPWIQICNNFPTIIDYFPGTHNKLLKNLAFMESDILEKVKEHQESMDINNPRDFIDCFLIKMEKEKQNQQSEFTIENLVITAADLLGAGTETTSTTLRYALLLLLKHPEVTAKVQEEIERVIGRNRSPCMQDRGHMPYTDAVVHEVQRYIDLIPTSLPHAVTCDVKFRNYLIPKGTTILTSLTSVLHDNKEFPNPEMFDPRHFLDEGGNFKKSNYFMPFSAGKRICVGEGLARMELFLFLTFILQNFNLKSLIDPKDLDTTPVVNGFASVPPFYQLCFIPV
Chain of Cytochrome P450 3A7 (Homo sapiens) (P24462 whole entry, looked up): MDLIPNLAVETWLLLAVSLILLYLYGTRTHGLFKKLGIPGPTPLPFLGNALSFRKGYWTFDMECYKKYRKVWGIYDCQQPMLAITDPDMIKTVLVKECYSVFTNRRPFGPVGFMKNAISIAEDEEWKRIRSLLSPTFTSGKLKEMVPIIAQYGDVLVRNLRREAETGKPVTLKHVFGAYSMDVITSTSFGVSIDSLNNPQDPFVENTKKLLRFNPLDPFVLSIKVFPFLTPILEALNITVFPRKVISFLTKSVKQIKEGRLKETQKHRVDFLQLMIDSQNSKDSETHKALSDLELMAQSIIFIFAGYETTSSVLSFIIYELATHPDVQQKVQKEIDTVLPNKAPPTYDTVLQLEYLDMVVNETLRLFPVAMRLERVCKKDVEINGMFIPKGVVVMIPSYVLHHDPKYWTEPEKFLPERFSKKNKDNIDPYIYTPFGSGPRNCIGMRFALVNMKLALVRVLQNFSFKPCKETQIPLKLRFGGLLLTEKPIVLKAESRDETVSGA
Chain of Cytochrome P450 3A4 (Homo sapiens) (P08684 whole entry, looked up): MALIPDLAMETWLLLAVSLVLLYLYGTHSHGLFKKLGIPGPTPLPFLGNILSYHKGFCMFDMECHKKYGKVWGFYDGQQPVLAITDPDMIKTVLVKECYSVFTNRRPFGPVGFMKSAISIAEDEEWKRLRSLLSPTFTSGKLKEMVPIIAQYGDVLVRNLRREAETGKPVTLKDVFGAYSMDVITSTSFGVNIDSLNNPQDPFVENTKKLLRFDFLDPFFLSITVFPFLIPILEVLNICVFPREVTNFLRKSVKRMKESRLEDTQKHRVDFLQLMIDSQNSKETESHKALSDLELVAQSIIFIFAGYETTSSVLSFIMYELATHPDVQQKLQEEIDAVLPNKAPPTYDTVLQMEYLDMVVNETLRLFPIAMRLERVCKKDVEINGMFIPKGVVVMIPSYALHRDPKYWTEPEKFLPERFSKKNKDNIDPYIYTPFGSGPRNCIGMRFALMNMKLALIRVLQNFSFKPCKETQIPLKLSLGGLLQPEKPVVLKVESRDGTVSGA
Chain of Caspase-3 (Homo sapiens) (P42574 whole entry, looked up): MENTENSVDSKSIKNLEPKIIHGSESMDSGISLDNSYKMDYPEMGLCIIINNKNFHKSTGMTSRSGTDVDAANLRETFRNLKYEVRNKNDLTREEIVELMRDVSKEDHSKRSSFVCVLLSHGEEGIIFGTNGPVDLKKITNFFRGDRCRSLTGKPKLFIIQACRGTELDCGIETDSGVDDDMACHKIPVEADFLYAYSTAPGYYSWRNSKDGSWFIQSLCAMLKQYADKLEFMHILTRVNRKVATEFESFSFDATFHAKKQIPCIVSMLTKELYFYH

For `CCNc1nc(Cl)nc(NC(C)(C)C#N)n1`, the call in experiment [1], in experiment [2], in experiment [3], in [4], in experiment [5] and in experiment [8] was inactive. Further, the compound was classed as inactive in [12], in experiment [13], in [14], in [15], in [17] and in [18]. In addition, the concentration at half-maximal activity (AC50) in [6] is 1.68 µM (active); in experiment [7], 12.4 µM (active); in experiment [9], 13.2 µM (active); in experiment [10], 39.9 µM (active); in experiment [11], 4.42 µM (active); in experiment [16] it was 1.77 µM (active).

For `CCCOCC(=Nc1ccc(Cl)cc1C(F)(F)F)n1ccnc1`, the compound was called inactive in [1], in experiment [2], in experiment [3], in experiment [4], in experiment [5] and in [13]. For the same compound, the outcome in [14] and in experiment [15] was inactive. The AC50 in experiment [6] was 30.4 µM (active); in experiment [7], 32.5 µM (active); in experiment [8], 25.7 µM (active); in experiment [9], 13.2 µM (active); in experiment [10] it was 23 µM (active); in experiment [11], 73.5 µM (active). Further, the AC50 in [12] was 72.4 µM (active); in experiment [16], 23 µM (active); in experiment [17], 71 µM (active); in [18] it was 15.8 µM (active).

Turning to `CN1COCN(Cc2cnc(Cl)s2)C1=N[N+](=O)[O-]`, the result in experiment [1], in experiment [2], in experiment [3], in experiment [4], in experiment [5] and in experiment [7] was inactive. The result in [8], in experiment [9], in [10], in [12], in experiment [13] and in experiment [14] was inactive. In addition, the result in experiment [15], in experiment [16], in experiment [17] and in [18] was inactive. Also, the figures for the AC50 in experiment [6] and in [11] were 50 µM (active) and 38.8 µM (active), respectively.
